SMILES strings stand for the structures. Among all 3,200 compounds or so, about 300 (9.4%) showed activity. The entries come from a sample that favours actives as a whole. Values without a mark were called inactive.

The text below walks through data of the supplement of paper PMC6089552.

This test deals with A673/TR/shEF. The test can be described thus: cell viability (LOESS-normalised, relative to median of negative controls) (log2 ratio); higher = more viable cells (less compound effect), active = hit call of the paper (over 3 MAD below the median). The following applies: treatment time: 72 h. The essentials: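 A673/TR/shEF Ewing sarcoma cells were plated at 1,500 per well in 384-well plates and cultured with or without doxycycline, added 24 h before compounds, to induce EWS-FLI1 shRNA knockdown. Library compounds at two or more concentrations, alongside DMSO controls, were applied for three days. Cell viability was measured by CellTiter-Glo luminescence on an Envision reader. Readings were LOESS-corrected per plate, divided by the median of negative controls and log2-transformed, and hits were wells lying at least three median absolute deviations from the median of all screened wells.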

[1] abbreviates: 0.25 µM, library screen: screen1, EWS-FLI1 expression: high (no doxycycline).
Setting [2] is: 0.25 µM, library screen: screen1, EWS-FLI1 expression: low (doxycycline-induced shRNA knockdown).
The mark [3] stands for this setting: 2.5 µM, library screen: screen1, EWS-FLI1 expression: high (no doxycycline).
Setting [4] is: 2.5 µM, library screen: screen1, EWS-FLI1 expression: low (doxycycline-induced shRNA knockdown).
[5] abbreviates: 0.25 µM, library screen: screen2, EWS-FLI1 expression: high (no doxycycline).
Setting [6] is: 0.25 µM, library screen: screen2, EWS-FLI1 expression: low (doxycycline-induced shRNA knockdown).
Where [7] appears, read: 2.5 µM, library screen: screen2, EWS-FLI1 expression: high (no doxycycline).
Where [8] appears, read: 2.5 µM, library screen: screen2, EWS-FLI1 expression: low (doxycycline-induced shRNA knockdown).

Consider `CCNc1nc(Cl)nc(NC(C)C)n1`, for which the “cell viability (log2)” value runs as follows: under setting [1], 0.143; under setting [2], 0.0518; under setting [3], 0.132; under setting [4], 0.0856.
Regarding `CCC1(C2=NCCN2)Cc2ccccc2O1` (stereo not drawn), the “cell viability (log2)” value reads like this: under setting [5], 0.203; under setting [6], 0.0265; under setting [7], 0.184; under setting [8], 0.0979.
Consider `CC[C@@]1([C@H]2O[C@H]([C@H]3O[C@@](O)(CO)[C@H](C)C[C@@H]3C)C[C@H]2C)CC[C@H]([C@@]2(C)CC[C@]3(C[C@H](O)[C@@H](C)[C@@H]([C@H](C)[C@H](OC)[C@@H](C)C(=O)O)O3)O2)O1`, for which the “cell viability (log2)” value reads like this: under setting [1], -0.0386; under setting [2], 0.12; under setting [3], -0.325 (active); under setting [4], 0.0352.
The matching figures for `CO[C@@H]1C[C@@H](C[C@H]2CC[C@H](C)[C@H]([C@@H](C)C(=O)O)O2)O[C@]2(O[C@](C)([C@H]3CC[C@@](C)([C@@H]4O[C@@H]([C@H]5O[C@@](O)(CO)[C@H](C)C[C@@H]5C)C[C@@H]4C)O3)C[C@H]2C)[C@@H]1C`: 0.0701, 0.147, -0.685 (active) and -0.0408.
As to `CN1CCc2cc(O)cc3c2C1Cc1ccc(O)c(O)c1-3` (stereo not drawn), the “cell viability (log2)” value under setting [5] is 0.248, the “cell viability (log2)” value under setting [6] was 0.14, the “cell viability (log2)” value under setting [7] was 0.197 and the “cell viability (log2)” value under setting [8] is 0.135.
The matching figures for `Nc1ccc2c(n1)[nH]c1ccccc12`: 0.156, 0.0674, 0.0702 and 0.0934.
The matching figures for `Nc1ccc(CCN2CCN(c3cccc(C(F)(F)F)c3)CC2)cc1`: 0.0196, 0.0537, 0.131 and 0.044.
Take `C[C@@H]1C[C@H]2CC(=O)[C@H]3CCCN4CCC[C@H]2[C@]34C1`: the “cell viability (log2)” value is, setting by setting: under setting [1], 0.103; under setting [2], 0.0455; under setting [3], 0.108; under setting [4], 0.0845.
On to `O=P1(N(CCCl)CCCl)NCCCO1` (stereo not drawn), for which the “cell viability (log2)” value was 0.105 (0.025 µM, library screen: screen2, EWS-FLI1 expression: high (no doxycycline)); 0.0824 (0.025 µM, library screen: screen2, EWS-FLI1 expression: low (doxycycline-induced shRNA knockdown)); 0.146 (0.103 µM, library screen: screen3, EWS-FLI1 expression: high (no doxycycline)); 0.0804 (0.103 µM, library screen: screen3, EWS-FLI1 expression: low (doxycycline-induced shRNA knockdown)); 0.11 under setting [1]; 0.163 under setting [2]. Moreover, the “cell viability (log2)” value under setting [5] is 0.137; the “cell viability (log2)” value under setting [6] is 0.0863; the “cell viability (log2)” value (0.308 µM, library screen: screen3, EWS-FLI1 expression: high (no doxycycline)) was 0.0638; the “cell viability (log2)” value (0.308 µM, library screen: screen3, EWS-FLI1 expression: low (doxycycline-induced shRNA knockdown)) is 0.0134; the “cell viability (log2)” value (0.926 µM, library screen: screen3, EWS-FLI1 expression: high (no doxycycline)) was 0.0846; the “cell viability (log2)” value (0.926 µM, library screen: screen3, EWS-FLI1 expression: low (doxycycline-induced shRNA knockdown)) is 0.061. Further, the “cell viability (log2)” value was 0.228 under setting [3]; 0.17 under setting [4]; 0.122 under setting [7]; 0.0525 under setting [8]; 0.114 (2.8 µM, library screen: screen3, EWS-FLI1 expression: high (no doxycycline)); 0.0823 (2.8 µM, library screen: screen3, EWS-FLI1 expression: low (doxycycline-induced shRNA knockdown)). Besides, the “cell viability (log2)” value was 0.0653 (8.3 µM, library screen: screen3, EWS-FLI1 expression: high (no doxycycline)); 0.1 (8.3 µM, library screen: screen3, EWS-FLI1 expression: low (doxycycline-induced shRNA knockdown)); 0.0276 (25 µM, library screen: screen2, EWS-FLI1 expression: high (no doxycycline)); 0.165 (25 µM, library screen: screen2, EWS-FLI1 expression: low (doxycycline-induced shRNA knockdown)); 0.071 (25 µM, library screen: screen3, EWS-FLI1 expression: high (no doxycycline)); 0.141 (25 µM, library screen: screen3, EWS-FLI1 expression: low (doxycycline-induced shRNA knockdown)).
Consider `Cc1c(N)nc([C@H](CC(N)=O)NC[C@H](N)C(N)=O)nc1C(=O)N[C@H](C(=O)N[C@H](C)[C@@H](O)[C@H](C)C(=O)N[C@H](C(=O)NCCc1nc(-c2nc(C(=O)NCCC[S+](C)C)cs2)cs1)[C@@H](C)O)[C@@H](OC1OC(CO)C(O)C(O)C1OC1OC(CO)C(O)C(OC(N)=O)C1O)c1cnc[nH]1` (stereo partly drawn), for which the “cell viability (log2)” value under setting [1] is 0.091, the “cell viability (log2)” value under setting [2] is 0.105, the “cell viability (log2)” value under setting [3] is 0.125 and the “cell viability (log2)” value under setting [4] is 0.052.
The matching figures for `C[C@]12CC[C@H](O)C[C@H]1CC[C@@H]1[C@@H]2C[C@@H](O)[C@]2(C)[C@@H](C3=CC(=O)OC3)CC[C@]12O`: 0.0425, -0.036, -0.488 (active) and -0.691 (active).
The matching figures for `C[C@]12CCC3C(CC[C@H]4C[C@H](O)CC[C@]34C)C1CC[C@@H]2O` (stereo partly drawn): 0.158, 0.216, 0.201 and 0.106.
The matching figures for `C[C@]12CC[C@H](O)C[C@@H]1CC[C@@H]1[C@@H]2CC[C@]2(C)C(=O)CC[C@@H]12`: 0.113, 0.0515, 0.101 and 0.0566.
As for `C[C@]12CC[C@@H](O)C[C@@H]1CC[C@@H]1[C@@H]2CC[C@]2(C)C(=O)CC[C@@H]12`, the “cell viability (log2)” value was -0.00242 under setting [1]; -0.00815 under setting [2]; 0.137 under setting [5]; 0.0672 under setting [6]; 0.0414 under setting [3]; 0.0708 under setting [4]. Also, the “cell viability (log2)” value reads like this: under setting [7], 0.202; under setting [8], 0.0943.
With `C[C@]12CC[C@H](O)C[C@H]1CC[C@@H]1[C@@H]2[C@H](O)C[C@]2(C)[C@@H](C3=CC(=O)OC3)CC[C@]12O`, the “cell viability (log2)” value is 0.0899 under setting [1], -0.0779 under setting [2], -0.259 (active) under setting [3] and -0.409 (active) under setting [4].
The matching figures for `C[C@]12CC[C@H](O)C[C@@H]1CC[C@@H]1[C@@H]2CC[C@]2(C)[C@@H](O)CC[C@@H]12`: 0.128, 0.00375, 0.117 and 0.154.
The matching figures for `CN1C2C[C@H](OC(=O)[C@H](CO)c3ccccc3)CC1[C@@H](O)C2` (stereo partly drawn): 0.0376, 0.0137, 0.116 and 0.0715.
As to `C=C1C2CC[C@@]3(C)[C@H](c4ccoc4)OC(=O)C[C@]13O[C@H]1CC(=O)C(C)(C)[C@H](C(OC(C)=O)C(=O)OC)[C@@]21C` (stereo partly drawn), the “cell viability (log2)” value by setting is: under setting [1], 0.0428; under setting [2], 0.0583; under setting [3], 0.106; under setting [4], 0.119.
As to `CN1C2CCC1CC(OC(c1ccccc1)c1ccccc1N)C2` (stereo not drawn), the “cell viability (log2)” value runs as follows: under setting [1], 0.0792; under setting [2], 0.0013; under setting [5], 0.13; under setting [6], 0.107; under setting [3], 0.094; under setting [4], -0.0817. Moreover, the “cell viability (log2)” value runs as follows: under setting [7], 0.165; under setting [8], 0.125.
For `C[C@@H]1C(=O)O[C@H]2[C@H]1CC[C@@]1(C)C=CC(=O)[C@@]3(C)O[C@@]213`, the “cell viability (log2)” value by setting is: under setting [1], -0.0341; under setting [2], 0.0137; under setting [3], 0.0354; under setting [4], 0.0553.
The matching figures for `COP(N)(=O)SC` (stereo not drawn): 0.148, 0.0387, 0.151 and 0.112.
In the case of `COc1cc(C(O)CN)ccc1O` (stereo not drawn), the “cell viability (log2)” value runs as follows: under setting [5], 0.137; under setting [6], 0.137; under setting [7], 0.0316; under setting [8], 0.00185.
Regarding `c1ccc(N=Nc2ccccc2)cc1`, the “cell viability (log2)” value runs as follows: under setting [1], 0.0795; under setting [2], 0.0179; under setting [3], 0.0868; under setting [4], 0.083.
As for `NC(=NCCCC(N)C(=O)O)N[N+](=O)[O-]` (stereo not drawn), the “cell viability (log2)” value reads like this: under setting [1], 0.0461; under setting [2], 0.0355; under setting [5], 0.174; under setting [6], -0.00505; under setting [3], 0.0987; under setting [4], 0.0962. Also, the “cell viability (log2)” value is 0.128 under setting [7] and 0.0828 under setting [8].
